# Data taken from the supplement of paper PMC3545927.
# Some of the results follow. How many sequences the whole screen found active is unknown.
# Target: furin, P09958
# Experiment: furin cleavage Z-score vs untreated control; higher = more cleavage, active = 3.5 or more, inactive = 1 or less, 8 variable residues between constant flanks
# Description: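 Multiplexed peptide-cDNA fusion cleavage assay. 8-mer variable peptides flanked by constant Cys-Ala (N-term) and Ala-Gly-Asn-Ala-Ser-Ala-Ser-Ala (C-term) and conjugated to a cDNA oligonucleotide were bead-immobilised via the N-terminus. They were treated with purified furin at a 1:10 enzyme:substrate ratio in 50 mM HEPES pH 7.5, 1 mM CaCl2, 100 mM NaCl for 7.5, 15 or 30 min. Released cDNA was counted by next-generation sequencing, and log counts versus no-furin controls were lowess-adjusted and converted to robust Z-scores.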
# Sequence of furin, P09958 (P09958 whole entry): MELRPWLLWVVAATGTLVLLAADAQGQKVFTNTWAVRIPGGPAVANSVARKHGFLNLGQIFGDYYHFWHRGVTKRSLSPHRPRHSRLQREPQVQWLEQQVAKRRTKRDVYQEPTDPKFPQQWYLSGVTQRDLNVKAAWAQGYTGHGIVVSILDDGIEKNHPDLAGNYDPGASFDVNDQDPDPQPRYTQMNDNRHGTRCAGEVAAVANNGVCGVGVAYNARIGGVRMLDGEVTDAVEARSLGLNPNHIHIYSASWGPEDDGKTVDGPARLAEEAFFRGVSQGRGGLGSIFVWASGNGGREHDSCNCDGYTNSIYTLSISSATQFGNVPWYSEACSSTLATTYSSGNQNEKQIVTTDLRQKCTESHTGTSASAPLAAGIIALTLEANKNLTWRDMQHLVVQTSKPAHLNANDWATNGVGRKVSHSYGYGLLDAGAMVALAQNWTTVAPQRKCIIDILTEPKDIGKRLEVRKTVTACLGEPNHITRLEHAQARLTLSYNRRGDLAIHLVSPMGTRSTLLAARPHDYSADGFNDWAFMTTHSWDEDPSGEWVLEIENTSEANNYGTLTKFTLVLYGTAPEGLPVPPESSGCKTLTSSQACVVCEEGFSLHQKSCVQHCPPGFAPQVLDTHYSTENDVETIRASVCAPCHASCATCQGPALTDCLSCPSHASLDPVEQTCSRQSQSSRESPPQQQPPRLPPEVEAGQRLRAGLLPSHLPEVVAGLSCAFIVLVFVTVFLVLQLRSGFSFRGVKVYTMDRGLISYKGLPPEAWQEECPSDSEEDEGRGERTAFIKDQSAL
Sequence,furin cleavage Z-score (7.5 min),furin cleavage Z-score (15 min),furin cleavage Z-score (30 min)
CAAEEYVEIRAGNASASA [HC1204],-0.657 (inactive),2,-1.07 (inactive)
CAQIVGGVYLAGNASASA [HC175],-0.135 (inactive),-2.24 (inactive),-1.9 (inactive)
CAVVRCSMSYAGNASASA [HC2033],1.28,0.684 (inactive),-0.612 (inactive)
CARERRNAIRAGNASASA [FS-3219],3.48,4.37 (active),4.64 (active)
CARYKRAGESAGNASASA [FS-2472],8.25 (active),10.6 (active),7.78 (active)
CARERRGPATAGNASASA [FS-2487],-1.34 (inactive),0.671 (inactive),-0.709 (inactive)
CARERRADHVAGNASASA [FS-2330],1.39,0.278 (inactive),2.34
CARERRRLMSAGNASASA [FS-2660],-1.21 (inactive),-0.546 (inactive),0.262 (inactive)
CARERRDVQRAGNASASA [FS-1696],10.6 (active),13.2 (active),9.38 (active)
CARERRTLSVAGNASASA [FS-2661],0.891 (inactive),2.33,3.01
CARERRDLFTAGNASASA [FS-2659],5.35 (active),8.1 (active),7.97 (active)
CARENRSLFTAGNASASA [FS-2009],0.285 (inactive),-0.333 (inactive),-1.13 (inactive)
CAAGCAWYELAGNASASA [HC922],-0.796 (inactive),-1.42 (inactive),-1.58 (inactive)
CAKEMEECSQAGNASASA [HC1794],0.752 (inactive),0.717 (inactive),0.689 (inactive)
CAEVPCHRPLAGNASASA [HC2405],0.138 (inactive),-0.494 (inactive),0.866 (inactive)
CAREQRSNGLAGNASASA [FS-3245],-0.772 (inactive),0.724 (inactive),1.43
CAREQRDICEAGNASASA [FS-2658],0.169 (inactive),0.317 (inactive),0.297 (inactive)
CAREQRDVERAGNASASA [FS-2485],1.98,3.86 (active),2.52
CASVERIKRQAGNASASA [FS-303],12.4 (active),11.8 (active),10.6 (active)
CAKVIRHKRQAGNASASA [FS-681],12.7 (active),12.4 (active),9.91 (active)
CAKVIDTLTCAGNASASA [HC221],-1.35 (inactive),-0.249 (inactive),-0.555 (inactive)
CAKVTFDRLQAGNASASA [HC1396],-1.13 (inactive),-0.299 (inactive),-2.04 (inactive)
CASIERVKRQAGNASASA [FS-961],10.9 (active),11.9 (active),7.3 (active)
CADVCCSMSYAGNASASA [HC1991],-0.0698 (inactive),-0.573 (inactive),1.23
CATTDCSGSWAGNASASA [HC1871],-0.934 (inactive),-0.299 (inactive),-0.368 (inactive)
CAEWTTPCSGAGNASASA [HC1968],-0.833 (inactive),-0.0659 (inactive),0.694 (inactive)
CAVVCVSMSYAGNASASA [HC83],0.357 (inactive),0.79 (inactive),-0.758 (inactive)
